The results in this text go back to PubChem BioAssay AID488777 (Sanford-Burnham Center for Chemical Genomics, 2010).

SMILES strings stand for the structures. “And” between values parts separate entries of the source, which are not always exact repeats. Identical values can stand only once. The source made the active and inactive calls. How the calls were made is not given here. Where only a bound is given, the exact number is not on record here.

This assay is described as follows: assay artefact check, AlphaScreen readout interference – biochemical, artefact control for SUMOylation inhibitor project, SAR follow-up (AID 488777). Particulars: purified counter-screen enzymes, TR-FRET, 60 min. In general terms: In Alpha technology, singlet oxygen from a donor bead excites a nearby acceptor bead.
As for `CCCCn1c(NC(=O)c2ccccc2Cl)c(C#N)c2nc3ccccc3nc21`, the IC50 is > 100 µM (inactive).
As to `COC(=O)C1=C(C(=O)OC)C2([C@H](Cc3ccc(C)cc3)Nc3ccccc3)C=CC1O2` (stereo partly drawn), the IC50 is > 100 µM (inactive).
Next, `c1ccc(CC(Nc2ccccc2)c2ccco2)cc1` (stereo not drawn): > 100 µM (inactive); `CCCCn1c(NC(=O)c2ccc(F)cc2)c(C#N)c2nc3ccccc3nc21`: 65.3 µM (active).
In the case of `COC(=O)C1=C(C(=O)OC)C2(C(Cc3ccc(F)cc3)Nc3ccccc3)C=CC1O2` (stereo not drawn), the IC50 was > 100 µM (inactive).
The figure for `COC(=O)C1=C(C(=O)OC)C2(C(Cc3ccc(OC(F)(F)F)cc3)Nc3ccccc3)C=CC1O2` (stereo not drawn) is > 100 µM (inactive).
For the molecule `COC(=O)C1=C(C(=O)O)C2C=CC1([C@@H](Cc1ccccc1)Nc1ccccc1)O2` (stereo partly drawn), the IC50 is > 100 µM (inactive).
In the case of `CCCCn1c(NC(=O)c2ccc(Cl)cc2)c(C#N)c2nc3ccccc3nc21`, the IC50 was 54.4 µM (active).
Consider `C=C[C@H](Nc1ccccc1)C12C=CC(O1)C(C(=O)OC)=C2C(=O)OC` (stereo partly drawn), for which the IC50 was > 100 µM (inactive).
In the case of `CCCC1=NN(c2ccc(C(=O)O)cc2)C(=O)/C1=C/c1ccc(O)cc1`, the IC50 is > 100 µM (inactive).
Consider `CCCCn1c(NC(=O)c2ccc(OC)cc2)c(S(=O)(=O)c2ccc(C)cc2)c2nc3ccccc3nc21`, for which the IC50 is > 100 µM (inactive).
Turning to `CCCCn1c(N)c(C#N)c2nc3ccccc3nc21`, the IC50 was > 100 µM (inactive).
Consider `COC(=O)C1=C(C(=O)OC)C2([C@@H](Cc3ccc(OC)cc3)Nc3ccccc3)C=CC1O2` (stereo partly drawn), for which the IC50 is > 100 µM (inactive).
The figure for `CCCCn1c(NC(=O)c2ccccc2Cl)c(S(=O)(=O)c2ccccc2)c2nc3ccccc3nc21` is > 100 µM (inactive).
As for `CCCC1=NN(c2ccc(C(=O)O)cc2)C(=O)/C1=C/c1ccc(OCc2ccccc2)c(OC)c1`, the IC50 was > 100 µM (inactive).
With `CCCCn1c(NC(=O)c2ccc(F)cc2)c(S(=O)(=O)c2ccc(C)cc2)c2nc3ccccc3nc21`, the IC50 is > 100 µM (inactive).
For the molecule `COC(=O)C1=C(C(=O)OC)C2([C@@H](Cc3ccc(C)cc3)Nc3ccccc3)C=CC1O2` (stereo partly drawn), the IC50 is > 100 µM (inactive).
Consider `CCCCn1c(NC(=O)c2cccc(Cl)c2)c(C#N)c2nc3ccccc3nc21`, for which the IC50 was > 100 µM (inactive).
On to `CCCCn1c(NC(=O)c2ccccc2)c(C#N)c2nc3ccccc3nc21`, for which the IC50 was 65.2 µM (active) and 91.7 µM (active).
Regarding `CCCC1=NN(c2ccccc2)C(=O)/C1=C/c1ccc(OCc2ccc(C(=O)OC)cc2)cc1`, the IC50 is > 100 µM (inactive).
The figure for `CCCCn1c(N)c(S(=O)(=O)c2ccc(C)cc2)c2nc3ccccc3nc21` is > 100 µM (inactive); for `CCCCn1c(NC(=O)c2ccccc2)c(S(=O)(=O)c2ccc(C)cc2)c2nc3ccccc3nc21` it is > 100 µM (inactive); for `CCCC1=NN(c2ccc(C(=O)O)cc2)C(=O)/C1=C/c1ccc(OCc2ccccc2)cc1` it is 16.4 µM (active).
In the case of `N#Cc1c(NC(=O)c2ccccc2Cl)n(Cc2ccccc2)c2nc3ccccc3nc12`, the IC50 was > 100 µM (inactive).
Consider `C=C[C@@H](Nc1ccccc1)C12C=CC(O1)C(C(=O)OC)=C2C(=O)OC` (stereo partly drawn), for which the IC50 is > 100 µM (inactive).
The figure for `C=CCn1c(NC(=O)c2ccccc2Cl)c(C#N)c2nc3ccccc3nc21` is > 100 µM (inactive).
For the molecule `COC(=O)C=C(NC(CO)(CO)CO)C(=O)OC`, the IC50 was > 100 µM (inactive).
Take `CCC[C@H](Nc1ccccc1)C12C=CC(O1)C(C(=O)OC)=C2C(=O)OC` (stereo partly drawn): the IC50 is > 100 µM (inactive).
In the case of `COC(=O)[C@@H]1C2CCC([C@@H](Cc3ccccc3)Nc3ccccc3)(O2)[C@@H]1C(=O)OC` (stereo partly drawn), the IC50 was > 100 µM (inactive).
With `CCCCn1c(NC(=O)c2ccco2)c(C#N)c2nc3ccccc3nc21`, the IC50 is > 100 µM (inactive).
The figure for `CCC[C@@H](Nc1ccccc1)C12C=CC(O1)C(C(=O)OC)=C2C(=O)OC` (stereo partly drawn) is > 100 µM (inactive); for `CCCCn1c(NC(=O)C2CCCCC2)c(C#N)c2nc3ccccc3nc21` it is > 100 µM (inactive); for `CCCCn1c(NC(C)=O)c(C#N)c2nc3ccccc3nc21` it is > 100 µM (inactive).

Usually IC50 stands for the concentration that gives 50% inhibition.
